# The source made the active and inactive calls. How the calls were made is not given here.
# Molecular target: Pantothenate synthetase (Mycobacterium tuberculosis (strain ATCC 25618 / H37Rv)) (UniProt P9WIL5)
# Assay: Recombinant Mtb pantothenate synthetase (PanC) inhibitors, coupled enzyme, confirmatory (AID 375);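 further: 0% = full reaction with vehicle and 100% = no enzyme background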
# Conditions: coupled enzyme assay; at 10 µM, active compounds read high
# Pantothenate synthetase (Mycobacterium tuberculosis (strain ATCC 25618 / H37Rv)), sequence (P9WIL5 whole entry, looked up): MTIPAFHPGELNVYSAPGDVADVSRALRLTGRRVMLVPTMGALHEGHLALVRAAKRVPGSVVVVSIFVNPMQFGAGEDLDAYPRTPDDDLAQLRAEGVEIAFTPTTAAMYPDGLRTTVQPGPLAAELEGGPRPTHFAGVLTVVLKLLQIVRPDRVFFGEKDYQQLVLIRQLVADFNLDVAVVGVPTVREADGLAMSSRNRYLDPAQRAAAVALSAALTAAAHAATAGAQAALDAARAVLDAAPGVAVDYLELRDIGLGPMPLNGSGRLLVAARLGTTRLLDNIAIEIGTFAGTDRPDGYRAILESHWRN
row,SMILES,inhibition
1,N#Cc1cnc(SCC(=O)c2ccccc2)nc1N,2% (inactive)
2,CCCCc1oc2ccccc2c1C(=O)c1cc(I)c(OCCN(CC)CC)c(I)c1,8% (inactive)
3,O=C(CSc1nnnn1-c1ccc2c(c1)OCO2)NCc1cccs1,0% (inactive)
4,O=C(O)CC(NC(=O)c1ccccc1NC(=O)c1ccccc1)C(=O)O (stereo not given),0% (inactive)
5,CCC(=O)N1CCN(c2nc(-c3ccccc3)c3c(c2C#N)CCCC3)CC1,4% (inactive)
6,O=C(CSc1nnc(-c2ccc(Br)cc2)n1C1CCCCC1)N1CCCC1,2% (inactive)
7,CN1CCN(CCCN2c3ccccc3Sc3ccc(Cl)cc32)CC1,0% (inactive)
8,CCc1ccccc1OCCCCCNCCO,3% (inactive)
9,O=C(NCc1cccnc1)c1ccc(=O)oc1,3% (inactive)
10,CSc1ccc2c(c1)N(CCC1CCCCN1C)c1ccccc1S2 (stereo not given),11% (inactive)
11,COc1ccccc1S(=O)(=O)n1cc(Cc2ccccc2)c(N)n1,0% (inactive)
12,COC(=O)c1oc2ccc(OC)cc2c1N,5% (inactive)
13,COc1ccc(C(=O)Nc2ccc(C)cn2)c(OC)c1,0% (inactive)
14,CC(=O)C1=C(C)NC(SCSc2ccccc2)=C(C#N)C1c1cccnc1 (stereo not given),4% (inactive)
15,Cc1cc(NC(=O)c2cnn3cccnc23)no1,3% (inactive)
16,O=C(Nc1ccc(-c2noc(-c3cccs3)n2)cc1)c1cccnc1,0% (inactive)
17,COc1ccc(OC)c(S(=O)(=O)N2c3ccccc3CC2C)c1 (stereo not given),0% (inactive)
18,CCn1c2ccccc2c2cc(N)ccc21,0% (inactive)
19,CCOC(=O)CSc1nnc(-c2cccnc2)n1Cc1ccccc1,0% (inactive)
20,CCc1ccc(N2CC(C(=O)OCC(=O)NC3CCS(=O)(=O)C3)CC2=O)cc1 (stereo not given),0% (inactive)

row,SMILES,inhibition
1,Cc1nn(-c2ccccc2)c2sc(C(=O)N3CCOCC3)cc12,0% (inactive)
2,CCOc1ccc(C(=O)OCc2nnc(-c3cccs3)o2)cc1OC,0% (inactive)
3,CCOc1ccc2[nH]c(O)c(NC(C)=O)c2c1,0% (inactive)
4,CCn1cc(SCC(=O)NCC2CCCO2)c2ccccc21 (stereo not given),0% (inactive)
5,N#C/C(C(=O)NCc1ccco1)=C1/SC(Cc2ccc(F)cc2)C(=O)N1c1ccccc1 (stereo not given),0% (inactive)
6,Nc1nnc(SCCOc2ccccc2)s1,3% (inactive)
7,CCOC(=O)Cc1csc(NC(=O)c2cccc(OC)c2)n1,0% (inactive)
8,Cc1cc(C)c(NC(=O)Cn2cc3c(n2)CCCC3)c(C)c1,0% (inactive)
9,O=C(O)c1ccc(COc2c(F)c(F)c(F)c(F)c2F)o1,0% (inactive)
10,CSC1=C(C#N)C(C)CC(=O)N1 (stereo not given),0% (inactive)
11,COC(=O)c1ccccc1NC(=O)N1CCCC1,0% (inactive)
12,COc1ccc(C2=NOC(C(=O)NCc3ccc(F)cc3)C2)cc1OC (stereo not given),0% (inactive)
13,O=C(COC(=O)C1CC1)c1c[nH]c2ccccc12,1% (inactive)
14,Cc1ccc(S(=O)(=O)N2CCN(C(=O)CN3CCOCC3)C2C(C)C)cc1 (stereo not given),0% (inactive)
15,COC(=O)c1ccccc1NC(=O)c1noc2c1CCC2,0% (inactive)
16,O=C(c1cccnc1)N1CCN(C(=O)c2ccccc2F)CC1,4% (inactive)
17,CCc1cccc2c(=O)c(C(=O)N3CCCCCC3)c[nH]c12,0% (inactive)
18,COc1ccc2[nH]c(=O)c(CN(C(=O)c3ccncc3)C(C)C)cc2c1,0% (inactive)
19,C=CCN(C(=O)CNS(=O)(=O)c1ccccc1)C(C(=O)NCCOC)c1ccncc1 (stereo not given),0% (inactive)
20,CCOC(=O)C1CCCN(Cc2nc(N)nc(Nc3ccc(C)cc3)n2)C1 (stereo not given),0% (inactive)

# Reference: PubChem BioAssay
